Measured values published in PubChem BioAssay AID743294 (Broad Institute, 2014).
Potency and affinity values are given separately. Activity calls are given as the source filed them.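 How the source made its calls: active means compounds lowering fluorescence whose fitted half-maximal dose is at most twice the top valid dose; inconclusive means flat fit between -70% and -30%, or poor curve fit; inactive means the rest.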

Target: Caspase-8 (Homo sapiens) (UniProt Q14790)
Test: caspase-8 inhibition counter-screen, dose response, selectivity assay for caspase-6 inhibitor project, biochemical, Z-IETD-R110 fluorescence, cherry-picked samples (AID 743294)
Settings: purified caspase-8, Z-IETD-R110 cleavage fluorescence; series mostly up to 35 µM; activity change, negative = inhibition: at the top concentration

Chain of Caspase-8 (Homo sapiens) (Q14790 whole entry, looked up): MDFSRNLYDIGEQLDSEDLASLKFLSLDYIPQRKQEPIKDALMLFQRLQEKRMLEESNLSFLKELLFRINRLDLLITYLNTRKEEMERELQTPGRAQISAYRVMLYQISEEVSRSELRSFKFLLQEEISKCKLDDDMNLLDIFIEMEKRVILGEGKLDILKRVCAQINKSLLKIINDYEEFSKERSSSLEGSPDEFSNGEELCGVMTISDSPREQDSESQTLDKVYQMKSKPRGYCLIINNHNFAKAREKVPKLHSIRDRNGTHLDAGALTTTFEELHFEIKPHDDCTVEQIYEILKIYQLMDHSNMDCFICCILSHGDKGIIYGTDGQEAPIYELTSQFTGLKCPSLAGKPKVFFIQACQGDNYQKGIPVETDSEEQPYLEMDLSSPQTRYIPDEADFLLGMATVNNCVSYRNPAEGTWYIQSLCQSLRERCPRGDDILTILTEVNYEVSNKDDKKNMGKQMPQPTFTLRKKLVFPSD

SMILES | activity change, negative = inhibition
CCN(CC)CCCC(C)n1c2nc(=O)[nH]c(=O)c-2nc2cc(Cl)ccc21 (centres undefined) | 399% (inactive)
O=C(O)CC(CCc1ccccc1)OC1OC(CO)C(O)C(O)C1O (centres undefined) | -1.96% (inactive)
CNS(=O)(=O)c1cccc(C(=O)OCC(=O)N2c3ccccc3NC(=O)C2(C)C)c1 | -7.76% (inactive)
O=c1cc2c(=O)oc3cc(O)c(O)oc3c2c(O)c1O | -4.58% (inactive)
CCCCNC(=O)c1nc(C2CCNCC2)oc1-c1cccc(C(F)(F)F)c1 | -7.09% (inactive)
CC(CNc1ccccc1O)C(=O)O (centres undefined) | 1.88% (inactive)
O=C(Nc1ccc(S(=O)(=O)Nc2cnc3ccccc3n2)cc1)c1ccc(Cl)c([N+](=O)[O-])c1 | 4.27% (inactive)
Cc1[nH]nc(S(=O)CC(=O)O)c1[N+](=O)[O-] (centres undefined) | -4.33% (inactive)
COc1ccc([N+](=O)[O-])cc1NC(=O)CCS(=O)(=O)c1ccc(Br)cc1 | 4.06% (inactive)
O=C(CCO)c1ccc(O)cc1 | 4.64% (inactive)
COc1cc(NC(C)CCCNC(C)C)c2ncccc2c1OC (centres undefined) | -11.9% (inactive)
CO[C@H]1CN(C)C(=O)c2cc(NC(C)=O)ccc2OC[C@@H](C)N(C(=O)CC2CC2)C[C@H]1C | 6.41% (inactive)
Cc1cc(C=O)c(C)n1-c1cc(C(=O)O)cc(C(=O)O)c1 | 6.11% (inactive)
O=C(O)/C(=C\c1ccc(Cl)c([N+](=O)[O-])c1)c1ccc(S(=O)(=O)N2CCCC2)s1 | 4.55% (inactive)
CCCSC1=N/C(=C\c2ccc([N+](=O)[O-])o2)C(=O)S1 | -9.42% (inactive)
Oc1cc2c(cc1O)[C@H]1c3ccc(O)c(O)c3OC[C@@]1(O)C2 | -0.465% (inactive)
CCOC(=O)c1sc2nc(OCCN3CCOCC3)cc(C)c2c1N | -10.5% (inactive)
O=[N+]([O-])c1c(Nc2ccccn2)cc(Cl)c2nonc12 | -1.29% (inactive)
Nc1c(O)cccc1C(=O)O | -9.42% (inactive)
O=C(Nc1ccc2nc3n(c(=O)c2c1)CCCCC3)c1c(F)ccc([N+](=O)[O-])c1F | -5.39% (inactive)

SMILES | activity change, negative = inhibition
Cc1ccc(S(=O)c2ccc([N+](=O)[O-])c3nonc23)cc1 (centres undefined) | -3.86% (inactive)
CCOC(=O)[C@H](Cc1c[nH]c2ccccc12)NC(=O)CN=[N+]=[N-] | 4.03% (inactive)
COc1cc(NCCCCC(C)N)c2nccc(C)c2c1 (centres undefined) | 1.09% (inactive)
O=C(O)Cc1ccc(-n2cccc2)cc1 | 1.25% (inactive)
Cc1oc2c(cc(NS(=O)(=O)c3ccc(C(C)C)cc3)c3ccccc32)c1C(=O)O | -1.4% (inactive)
Cc1ccc(S(=O)(=O)Nc2csc(C)c2C(=O)O)cc1 | 6.52% (inactive)
C/C(CC(=O)N1CCCC1)=N\NC(=O)c1cc2ccccc2cc1O | 1.86% (inactive)
Cc1cc(C=O)c(C)n1-c1ccc(Cl)c(C(=O)O)c1 | 7.49% (inactive)
O=P(c1ccccc1)(c1ccccc1)c1cc(S(=O)(=O)O)ccc1O | 2.21% (inactive)
COc1ccc(C(=O)OCC(=O)Nc2ncc([N+](=O)[O-])s2)cc1OC | -10.6% (inactive)
O=c1c(CO)cc(CO)cc(CO)c1O | 4.83% (inactive)
O=C(C[C@@H]1C[C@H]2c3cc(NC(=O)NC4CCCCC4)ccc3O[C@H]2[C@H](CO)O1)NCc1ccccn1 | -2.62% (inactive)
Nc1cc(S(=O)(=O)O)cc([N+](=O)[O-])c1O | 2.88% (inactive)
O=C(O)CCc1ccc(-c2ccc(Br)cc2)n1CC(=O)O | 0.86% (inactive)
Cn1cnnc1SCC(=O)Nc1ncc([N+](=O)[O-])s1 | -6.58% (inactive)
COc1ccc(NS(=O)(=O)c2ccc3c(c2)[C@H]2C=CC[C@H]2[C@@H](c2ccc(C(=O)O)cc2)N3)cc1 | -2.93% (inactive)
[O-][n+]1onc2c1CCc1c-2nn(-c2ccccc2Cl)[n+]1[O-] | -0.399% (inactive)
COCCn1c2nc(=O)n(-c3ccccc3)c(=O)c-2nc2ccccc21 | 125% (inactive)
Nc1ccc(Nc2ccccc2)c(S(=O)(=O)O)c1 | 1.15% (inactive)
